Test results: PubChem BioAssay (EPA / NIEHS)
Records with an inconclusive call do not appear. Some compounds were tested as several samples or in several runs, with calls that do not always agree. The source made the active and inactive calls. The calls were made as follows: active = hit-call score of the fitted dose curve at least 0.9, where 1 is the maximum; inconclusive = response in the unintended direction; inactive = score below 0.9.

target: Nuclear receptor subfamily 4 group A member 2 (Homo sapiens) (UniProt P43354); test: ATG_NURR1_TRANS: Attagene TRANS-FACTORIAL HepG2 Assay for human Nuclear Receptor Related Protein 1 (NURR1) (AID 2282985); settings: HepG2 Attagene TRANS reporter, mRNA readout
Sequence (P43354 whole entry, looked up): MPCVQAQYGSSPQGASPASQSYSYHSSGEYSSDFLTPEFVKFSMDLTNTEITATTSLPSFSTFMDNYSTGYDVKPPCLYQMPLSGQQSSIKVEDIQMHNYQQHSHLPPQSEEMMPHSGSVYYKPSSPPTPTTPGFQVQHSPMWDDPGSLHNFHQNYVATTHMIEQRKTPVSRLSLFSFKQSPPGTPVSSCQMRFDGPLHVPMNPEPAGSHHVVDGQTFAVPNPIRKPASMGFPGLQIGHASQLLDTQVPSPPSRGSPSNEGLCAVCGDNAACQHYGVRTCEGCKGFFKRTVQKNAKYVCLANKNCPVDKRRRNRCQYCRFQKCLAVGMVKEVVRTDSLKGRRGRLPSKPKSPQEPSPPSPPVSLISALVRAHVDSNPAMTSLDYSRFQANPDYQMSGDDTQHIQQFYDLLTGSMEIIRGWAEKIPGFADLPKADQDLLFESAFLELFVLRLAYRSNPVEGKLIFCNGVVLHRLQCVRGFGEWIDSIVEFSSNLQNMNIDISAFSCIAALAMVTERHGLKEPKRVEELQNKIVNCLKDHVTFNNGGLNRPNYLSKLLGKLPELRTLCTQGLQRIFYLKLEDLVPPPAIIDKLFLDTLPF
Method: ATG_TRANS is a cell-based, multiplexed-readout assay that uses HepG2, a human liver cell line, with measurements taken at 24 hours after chemical dosing in a 24-well plate.ATG_NURR1_TRANS is one of 30 assay component(s) measured or calculated from the ATG_TRANS assay. It is designed to make measurements of mRNA induction, a form of inducible reporter, as detected with fluorescence intensity signals by Reverse transcription polymerase chain reaction (RT-PCR) and Capillary electrophoresis technology.Data from the assay component ATG_NURR1_TRANS was analyzed into 1 assay endpoint. This assay endpoint, ATG_NURR1_TRANS, was analyzed in the positive analysis fitting direction relative to DMSO as the negative control and baseline of activity. Using a type of inducible reporter, measures of mRNA for gain-of-signal activity can be used to understand the reporter gene at the transcription factor-level as they relate to the gene NR4A2. Furthermore, this assay endpoint can be referred to as a primary readout, because this assay has produced multiple assay endpoints where this one serves a reporter gene function. To generalize the intended target to other relatable targets, this assay endpoint is annotated to the nuclear receptor intended target family, where the subfamily is orphan.
Human liver HepG2 cells are transiently transfected with multiple reporter transcription units (MRTUs) in 6-well plates using FuGene 6 reagent (Roche; 3 ml FuGene/1 mg DNA). The MRTU constructs are regulated by a cis-regulating element (promoter). […] A major difference between the CIS and TRANS system is that in CIS activities of endogenous TFs are measured, whereas the TRANS assay evaluates changes in activities of exogenous, chimeric NR-Gal4 proteins. […] At the end of 24 hour incubation, total RNA was isolated using TriZol reagent (Invitrogen). The isolated RNA is then reverse-transcribed using oligo(dT) primer and Mo-MLV reverse transcriptase (Invitrogen) with DNAse I (Ambion) treatment for 30 min. The one-tenth of the produced cDNA was amplified by PCR using Taq DNA polymerase (Invitrogen) and two reporter sequence-specific primers. The PCR products were fluorescently labeled by primer extension with 6-arboxyfluorescein (6-FAM) 5'-labeled reporter sequence-specific primer (2 min at 95 C, 20 s at 68 C and 10 min at 72 C) and these products were digested with 5U of HpaI (New England Biolabs) for 2h at 37 C. The fragments were purified using Qiaquick PCR columns (Qiagen), analyzed on an ABI 3130xL genetic analyzer (Applied Biosystems) with peak positions identified by using a set of X-rhodamine (ROX)-labeled MapMarker1000 molecular weight standards (BioVentures). The raw capillary electrophoresis data was processed using Attagraph software (Attagene).

Compound	outcome	AC50
CCCN(CCC)c1c([N+](=O)[O-])cc(S(N)(=O)=O)cc1[N+](=O)[O-]	inactive	53.1 µM (active)
CO/C=C(/C(=O)OC)c1ccccc1Oc1cc(Oc2ccccc2C#N)ncn1	inactive	71.2 µM (active)
CCOP(=S)(OCC)SCn1c(=O)oc2cc(Cl)ccc21	inactive	–
COC(=O)C(C)Oc1ccc(Oc2ccc(Cl)cc2Cl)cc1 (centres undefined)	inactive	–
CC(C)Oc1cc(-n2nc(C(C)(C)C)oc2=O)c(Cl)cc1Cl	inactive	–
CN(C)C(=S)SSC(=S)N(C)C	inactive	–
CCOC(=O)CC(SP(=S)(OC)OC)C(=O)OCC (centres undefined)	inactive	–
CC(C)C1(C)N=C(c2nc3ccccc3cc2C(=O)O)NC1=O (centres undefined)	inactive	–
CS/C(C)=N/OC(=O)N(C)SN(C)C(=O)O/N=C(\C)SC	inactive	–
CC(C)(C)c1ccc(CSc2cnn(C(C)(C)C)c(=O)c2Cl)cc1	inactive	–
O=C(O)c1nc(Cl)ccc1Cl	inactive	–
COC(=O)C=C(C)OP(=O)(OC)OC	inactive	–
CNC(=S)S	inactive	–
OC(c1ccc(Cl)cc1)(c1cncnc1)c1ccccc1Cl (centres undefined)	inactive	–
COP(=S)(OC)Oc1nc(Cl)c(Cl)cc1Cl	inactive	–
CCCCC(CC)COC(=O)c1ccccc1C(=O)OCC(CC)CCCC (centres undefined)	inactive	–

Compound	outcome	AC50
Oc1ccccc1-c1ccccc1	inactive	–
O=C(Nc1ccccc1)Nc1ccnc(Cl)c1	–	50 µM (active)
O=C(O)COc1nc(Cl)c(Cl)cc1Cl	inactive	–
CCCC1COC(Cn2cncn2)(c2ccc(Cl)cc2Cl)O1 (centres undefined)	inactive	–
COc1nc(C)nc(NC(=O)NS(=O)(=O)c2ccccc2CCC(F)(F)F)n1	inactive	–
CCCCOC(=O)c1ccccc1C(=O)OCCCC	inactive	–
Fc1ccc(Oc2ccnc3cc(Cl)cc(Cl)c23)cc1	inactive	–
COc1cnc(OC)n2nc(NS(=O)(=O)c3c(OCC(F)F)cccc3C(F)(F)F)nc12	inactive	–
Cc1c(F)c(F)c(COC(=O)C2C(/C=C(\Cl)C(F)(F)F)C2(C)C)c(F)c1F (centres undefined)	inactive	–
Cc1cc(Cl)ccc1OCC(=O)O	inactive	–
C=CC1(C)OC(=O)N(c2cc(Cl)cc(Cl)c2)C1=O (centres undefined)	inactive	–
CNC(=O)ON=CC(C)(C)SC	inactive	–
COc1ccc(C(c2ccc(OC)cc2)C(Cl)(Cl)Cl)cc1	inactive	–
COP(N)(=O)SC (centres undefined)	inactive	–
CON(C)C(=O)Nc1ccc(Cl)c(Cl)c1	inactive	–
COc1nc(NC(C)C)nc(NC(C)C)n1	inactive	–
